Assay results: the supplement of paper PMC10720658
± gives the standard deviation of the averaged measurements.

What follows are molecules tested on AEK1 (Tb927.3.2440) (assay: percent reduction in TR-FRET probe signal relative to DMSO control; higher = stronger displacement of ATP-site probe (binding)). Settings: 1 µM; incubation time 1 h.

| SMILES | percent reduction in TR-FRET probe signal |
| --- | --- |
| COc1cc2ncnc(Nc3cccc(Cl)c3)c2cc1OC [AG-1478 (Tyrphostin AG-1478)] | 0.453 ± 6.3% |
| COc1cc2ncnc(Nc3ccc(O)c(Br)c3)c2cc1OC | -7.2 ± 7.7% |
| CNc1nc(Nc2cn(C(C)(C)C#N)nc2C)ncc1C(F)(F)F | -10.7 ± 11% |
